Values joined by “and” are separate entries in the source; they are usually repeats but may differ in a detail not shown here. Equal values may be shown once. Results filed as inconclusive are left out. A call without a number means that no potency is given here. Active and inactive are the calls of the source. Unless noted, the call rests on the fitted dose curve; in most records, active means well fitted curve in the direction sought with a large enough effect in the repeat runs; inconclusive means weak or mixed curves; inactive means no such curve, though single readings can be large; an effect the other way counts as inactive or inconclusive.
Experiments:
[1] = molecular target: Acetylcholinesterase (Homo sapiens) (UniProt P22303); experiment: Acetylcholinesterase (AChE) small molecule antagonists: enzyme-based qHTS assay with human liver microsomes (AID 1347399; calls by dose curve; further: nearly all actives have a fitted effect of over 60% in size); settings: Potency: qHTS inhibition
Summary of the method: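 Recombinant human AChE (50 mU/mL in the enzyme mix) and human liver microsomes (0.25 mg/mL final) were preincubated with compound and NADPH (0.25 mg/mL final) for 30 min at 37 C. Acetylthiocholine/DTNB was then added; thiocholine was read colorimetrically after 10 min at room temperature.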

[2] = molecular target: Cytochrome P450 2C19 (Homo sapiens) (UniProt P33261); experiment: Cytochrome P450 Family 2 Subfamily C Member 19 (CYP2C19) small molecule antagonists: luciferase reporter qHTS assay (AID 1671197); further: nearly all actives have a fitted effect of over 65% in size
Summary of the method: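 Quantitative high-throughput screen of the Tox21 library using CYP2C19 with proluciferin substrate. Reaction: NADPH regeneration, 37C, 1 h, after 10 min compound preincubation at room temperature. Readout: luminescence.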

[3] = molecular target: Cytochrome P450 2C9 (Homo sapiens) (UniProt P11712); experiment: Cytochrome P450 Family 2 Subfamily C Member 9 (CYP2C9) small molecule antagonists: luciferase reporter qHTS assay (AID 1671198); further: nearly all actives have a fitted effect of over 50% in size
Summary of the method: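 P450-Glo proluciferin substrate with CYP2C9 enzyme; 10 min RT preincubation, then NADPH regeneration 1 h at 37C; luciferin detection reagent 20 min RT, luminescence in relative luminescence units.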

[4] = molecular target: Cytochrome P450 1A2 (Homo sapiens) (UniProt P05177); experiment: Cytochrome P450 Family 1 Subfamily A Member 2 (CYP1A2) small molecule antagonists: luciferase reporter qHTS assay (AID 1671199); further: nearly all actives have a fitted effect of over 50% in size
Summary of the method: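 P450-Glo CYP1A2 enzyme–proluciferin substrate mix with compound 10 min at room temperature, then NADPH regeneration 1 h at room temperature. Luciferin detection reagent added, luminescence read after 20 min; furafylline positive control.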

[5] = molecular target: Voltage-gated inwardly rectifying potassium channel KCNH2 (Homo sapiens) (UniProt Q12809); experiment: Human Ether-a-go-go-Related Gene (hERG) channel small molecule antagonists: fluorescence cell-based qHTS assay (AID 1671200); further: nearly all actives have a fitted effect of over 50% in size
Summary of the method: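 Quantitative HTS in hERG-U2OS cells: thallium entry through the channel reports activity, read as continuous 480/540 nm fluorescence over 2 min after stimulus addition.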

[6] = molecular target: Cytochrome P450 3A4 (Homo sapiens) (UniProt P08684); experiment: Cytochrome P450 Family 3 Subfamily A Member 4 (CYP3A4) small molecule antagonists: luciferase reporter qHTS assay (AID 1671201); further: nearly all actives have a fitted effect of over 50% in size
Summary of the method: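 Inhibition of CYP3A4 is measured as loss of light: the enzyme converts a proluciferin substrate to luciferin, detected luminescently. Reaction ran 1 h at room temperature with NADPH regeneration after a 10 min compound preincubation.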

[7] = molecular target: Cytochrome P450 2D6 (Homo sapiens) (UniProt P10635); experiment: Cytochrome P450 Family 2 Subfamily D Member 6 (CYP2D6) small molecule antagonists: luciferase reporter qHTS assay (AID 1671196); further: nearly all actives have a fitted effect of over 50% in size
Summary of the method: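 Cell-free P450-Glo system: CYP2D6 with proluciferin substrate was pre-incubated with compound for 10 min, then reacted with NADPH regeneration for 1 h at room temperature. Luciferin product was detected after 20 min, and data were reported as relative luminescence units.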
Potency means the concentration at half of the fitted maximal effect.

Chain of Cytochrome P450 2C9 (Homo sapiens) (P11712 whole entry, looked up): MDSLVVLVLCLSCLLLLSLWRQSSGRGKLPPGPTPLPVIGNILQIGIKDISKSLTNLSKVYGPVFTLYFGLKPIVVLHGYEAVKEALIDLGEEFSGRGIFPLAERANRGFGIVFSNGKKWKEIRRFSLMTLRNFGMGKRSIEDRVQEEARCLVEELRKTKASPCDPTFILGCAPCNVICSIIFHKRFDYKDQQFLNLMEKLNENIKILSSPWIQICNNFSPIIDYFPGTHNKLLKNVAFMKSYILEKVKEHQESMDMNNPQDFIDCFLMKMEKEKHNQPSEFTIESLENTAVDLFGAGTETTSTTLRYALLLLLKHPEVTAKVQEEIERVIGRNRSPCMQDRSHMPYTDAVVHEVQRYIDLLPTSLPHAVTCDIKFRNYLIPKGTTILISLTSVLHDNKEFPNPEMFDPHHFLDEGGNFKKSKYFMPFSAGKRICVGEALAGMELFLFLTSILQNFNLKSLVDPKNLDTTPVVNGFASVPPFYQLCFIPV
Chain of Cytochrome P450 2C19 (Homo sapiens) (P33261 whole entry, looked up): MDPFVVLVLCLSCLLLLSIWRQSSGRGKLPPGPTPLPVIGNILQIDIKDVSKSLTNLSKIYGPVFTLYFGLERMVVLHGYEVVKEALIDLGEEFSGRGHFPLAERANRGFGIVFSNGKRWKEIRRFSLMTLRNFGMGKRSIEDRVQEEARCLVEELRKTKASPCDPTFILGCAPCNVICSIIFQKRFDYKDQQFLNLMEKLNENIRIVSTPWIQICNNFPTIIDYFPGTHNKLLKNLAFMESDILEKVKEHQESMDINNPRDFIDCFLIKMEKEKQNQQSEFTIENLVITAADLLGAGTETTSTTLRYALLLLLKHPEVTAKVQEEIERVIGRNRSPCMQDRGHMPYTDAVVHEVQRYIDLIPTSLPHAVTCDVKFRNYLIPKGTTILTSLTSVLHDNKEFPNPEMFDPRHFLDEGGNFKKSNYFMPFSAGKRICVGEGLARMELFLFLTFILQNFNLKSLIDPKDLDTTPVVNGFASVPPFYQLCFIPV
Chain of Cytochrome P450 1A2 (Homo sapiens) (P05177 whole entry, looked up): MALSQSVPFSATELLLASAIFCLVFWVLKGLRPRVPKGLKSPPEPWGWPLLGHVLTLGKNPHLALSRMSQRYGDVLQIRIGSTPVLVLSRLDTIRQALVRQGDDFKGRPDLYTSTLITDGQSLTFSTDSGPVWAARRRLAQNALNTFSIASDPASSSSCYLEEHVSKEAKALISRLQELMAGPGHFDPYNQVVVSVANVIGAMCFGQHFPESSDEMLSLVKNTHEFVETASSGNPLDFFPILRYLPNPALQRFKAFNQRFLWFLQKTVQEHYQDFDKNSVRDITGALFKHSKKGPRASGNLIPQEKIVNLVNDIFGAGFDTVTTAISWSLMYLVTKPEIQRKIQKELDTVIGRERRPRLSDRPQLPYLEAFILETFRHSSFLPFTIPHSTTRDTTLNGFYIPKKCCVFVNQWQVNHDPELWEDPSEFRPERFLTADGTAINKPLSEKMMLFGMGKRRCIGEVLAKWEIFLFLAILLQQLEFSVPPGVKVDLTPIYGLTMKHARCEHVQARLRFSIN
Chain of Cytochrome P450 3A4 (Homo sapiens) (P08684 whole entry, looked up): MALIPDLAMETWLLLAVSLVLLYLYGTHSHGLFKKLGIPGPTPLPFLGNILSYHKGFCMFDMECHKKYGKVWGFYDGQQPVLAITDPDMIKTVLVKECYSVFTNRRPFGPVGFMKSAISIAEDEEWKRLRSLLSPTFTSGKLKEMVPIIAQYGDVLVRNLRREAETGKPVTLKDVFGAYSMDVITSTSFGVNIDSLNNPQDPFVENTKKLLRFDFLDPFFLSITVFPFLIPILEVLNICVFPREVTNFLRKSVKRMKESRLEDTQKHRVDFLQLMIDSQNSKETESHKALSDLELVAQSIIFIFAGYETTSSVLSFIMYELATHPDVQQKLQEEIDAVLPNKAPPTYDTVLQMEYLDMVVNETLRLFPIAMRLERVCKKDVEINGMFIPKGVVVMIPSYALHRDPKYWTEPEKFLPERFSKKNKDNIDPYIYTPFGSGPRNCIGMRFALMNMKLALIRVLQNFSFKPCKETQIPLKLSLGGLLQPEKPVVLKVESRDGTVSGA
Chain of Voltage-gated inwardly rectifying potassium channel KCNH2 (Homo sapiens) (Q12809 whole entry, looked up): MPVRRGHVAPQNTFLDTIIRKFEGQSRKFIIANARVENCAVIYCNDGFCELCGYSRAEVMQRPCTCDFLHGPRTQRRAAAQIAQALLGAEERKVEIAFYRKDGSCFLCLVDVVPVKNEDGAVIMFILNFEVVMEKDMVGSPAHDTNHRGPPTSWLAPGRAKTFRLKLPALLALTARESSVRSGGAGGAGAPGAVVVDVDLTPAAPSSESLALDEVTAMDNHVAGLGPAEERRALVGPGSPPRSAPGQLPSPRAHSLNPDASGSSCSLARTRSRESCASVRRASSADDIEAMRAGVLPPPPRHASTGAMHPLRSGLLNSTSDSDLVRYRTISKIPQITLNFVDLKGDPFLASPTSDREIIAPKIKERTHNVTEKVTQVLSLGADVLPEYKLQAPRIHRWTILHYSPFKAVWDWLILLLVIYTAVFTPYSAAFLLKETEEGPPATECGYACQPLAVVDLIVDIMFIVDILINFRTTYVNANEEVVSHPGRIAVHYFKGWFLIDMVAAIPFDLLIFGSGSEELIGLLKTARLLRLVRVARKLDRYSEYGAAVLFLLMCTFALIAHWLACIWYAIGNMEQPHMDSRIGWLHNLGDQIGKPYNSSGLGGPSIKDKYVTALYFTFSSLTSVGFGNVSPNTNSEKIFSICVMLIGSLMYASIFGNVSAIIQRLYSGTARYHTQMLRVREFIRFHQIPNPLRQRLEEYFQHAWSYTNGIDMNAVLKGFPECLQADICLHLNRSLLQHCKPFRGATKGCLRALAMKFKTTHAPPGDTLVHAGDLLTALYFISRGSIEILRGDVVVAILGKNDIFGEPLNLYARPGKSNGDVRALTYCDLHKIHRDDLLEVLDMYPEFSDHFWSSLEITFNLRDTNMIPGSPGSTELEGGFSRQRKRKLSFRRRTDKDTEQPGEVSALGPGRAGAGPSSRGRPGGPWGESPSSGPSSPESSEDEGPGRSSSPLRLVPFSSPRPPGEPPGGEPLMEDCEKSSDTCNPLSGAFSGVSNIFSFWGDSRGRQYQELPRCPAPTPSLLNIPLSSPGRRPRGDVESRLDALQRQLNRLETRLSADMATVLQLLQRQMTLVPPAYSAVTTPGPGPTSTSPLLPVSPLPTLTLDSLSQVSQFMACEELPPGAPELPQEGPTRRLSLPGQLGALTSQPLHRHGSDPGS
Chain of Acetylcholinesterase (Homo sapiens) (P22303 whole entry, looked up): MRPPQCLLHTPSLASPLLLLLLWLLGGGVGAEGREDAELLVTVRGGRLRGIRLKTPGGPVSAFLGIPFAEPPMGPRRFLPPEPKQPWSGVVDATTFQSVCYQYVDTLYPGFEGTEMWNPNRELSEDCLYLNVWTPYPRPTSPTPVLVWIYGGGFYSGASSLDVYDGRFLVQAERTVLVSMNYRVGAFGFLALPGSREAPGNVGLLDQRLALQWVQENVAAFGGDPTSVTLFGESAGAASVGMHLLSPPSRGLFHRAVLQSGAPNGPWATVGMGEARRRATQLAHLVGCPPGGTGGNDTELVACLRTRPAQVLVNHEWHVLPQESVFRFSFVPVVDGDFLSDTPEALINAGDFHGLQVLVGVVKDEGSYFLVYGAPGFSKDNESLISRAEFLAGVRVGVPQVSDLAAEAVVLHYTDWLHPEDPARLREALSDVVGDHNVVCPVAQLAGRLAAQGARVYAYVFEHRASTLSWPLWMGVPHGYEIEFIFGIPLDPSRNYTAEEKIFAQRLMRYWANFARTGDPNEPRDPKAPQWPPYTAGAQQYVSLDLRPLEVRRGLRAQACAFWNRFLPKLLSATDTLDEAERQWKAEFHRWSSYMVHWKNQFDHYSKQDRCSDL
Chain of Cytochrome P450 2D6 (Homo sapiens) (P10635 whole entry, looked up): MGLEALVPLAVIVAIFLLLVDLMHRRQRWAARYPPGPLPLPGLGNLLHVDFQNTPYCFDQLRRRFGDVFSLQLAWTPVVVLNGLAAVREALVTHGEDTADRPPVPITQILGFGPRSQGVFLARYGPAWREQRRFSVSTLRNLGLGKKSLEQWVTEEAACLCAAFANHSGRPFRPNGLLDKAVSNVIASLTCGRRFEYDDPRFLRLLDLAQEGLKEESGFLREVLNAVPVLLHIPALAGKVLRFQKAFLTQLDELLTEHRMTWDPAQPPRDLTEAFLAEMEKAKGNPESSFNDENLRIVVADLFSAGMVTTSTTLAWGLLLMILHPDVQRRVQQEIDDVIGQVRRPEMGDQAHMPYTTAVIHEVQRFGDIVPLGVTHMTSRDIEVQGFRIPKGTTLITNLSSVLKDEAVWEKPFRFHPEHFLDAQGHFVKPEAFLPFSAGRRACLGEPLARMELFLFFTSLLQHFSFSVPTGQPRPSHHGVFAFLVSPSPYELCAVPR

SMILES	Potency [1]	Potency [2]	Potency [3]	Potency [4]	Potency [5]	Potency [6]	Potency [7]
NNC(=O)c1ccccc1	inactive	41 µM (active)	41 µM (active)	32.6 µM (active)	inactive	36.6 µM (active)	–
CC1CCC(C(C)C)C(OC(=O)c2ccccc2N)C1 (stereo not drawn)	inactive	1.11 µM (active)	2.48 µM (active)	12.4 µM (active)	43 µM (active)	inactive	–
CC1(c2ccc(Oc3ccccc3)cc2)OC(=O)N(Nc2ccccc2)C1=O (stereo not drawn)	inactive	12.7 µM (active)	8.99 µM (active)	35.8 µM (active)	–	11.3 µM (active)	–
CCCCOCN(C(=O)CCl)c1c(CC)cccc1CC	inactive	0.894 µM (active)	3.99 µM (active)	–	inactive	7.1 µM (active)	–
COP(=O)(OC)SCn1c(=O)oc2cc(Cl)cnc21	71 µM (active)	25.2 µM (active)	31.7 µM (active)	39.9 µM (active)	inactive	–	–
Cc1cc(C)cc(OP(=O)(Oc2cc(C)cc(C)c2)Oc2cc(C)cc(C)c2)c1	inactive	9.08 µM (active)	5.73 µM (active)	22.8 µM (active)	–	2.03 µM (active)	–
C[C@@H]1O[C@@H](O[C@H]2C[C@@H](O)[C@]3(CO)[C@H]4[C@H](O)C[C@]5(C)[C@@H](C6=CC(=O)OC6)CC[C@]5(O)[C@@H]4CC[C@]3(O)C2)[C@H](O)[C@H](O)[C@H]1O	inactive	inactive	inactive	–	inactive	inactive	–
O=C(Nc1ccc2[nH]ccc2c1)c1cc2cc(F)ccc2n1Cc1cccc(F)c1	inactive	6.33 µM (active)	3.56 µM (active)	–	inactive	–	–
CCS(=O)(=O)c1cccnc1S(=O)(=O)NC(=O)Nc1nc(OC)cc(OC)n1	inactive	63.3 µM (active)	71 µM (active)	–	inactive	–	–
CCCCCCCCCBr	inactive	inactive	inactive	inactive	–	inactive	–
COC(=O)N(C(=O)N1COC2(C(=O)OC)Cc3cc(Cl)ccc3C2=N1)c1ccc(OC(F)(F)F)cc1 (stereo not drawn)	inactive	0.195 µM (active)	4.9 µM (active)	inactive	inactive	5.49 µM (active)	–
Nc1ccc([N+](=O)[O-])cc1Cl	inactive	inactive	inactive	25.2 µM (active)	–	inactive	–
CN(C)S(=O)(=O)N(SC(F)(Cl)Cl)c1ccccc1	71 µM (active)	11.2 µM (active)	3.56 µM (active)	22.4 µM (active)	19.5 µM (active)	inactive	–
CCSC(C)CC1CC(=O)C(/C(CC)=N/OC/C=C/Cl)=C(O)C1 (stereo not drawn)	inactive	9.77 µM (active)	13.8 µM (active)	–	inactive	–	–
N#CSCSC#N	inactive	72.6 µM (active)	32.4 µM (active) and 35.2 µM (active)	23 µM (active) and 28 µM (active)	56.2 µM (active) and 43.2 µM (active)	inactive	–
COc1ccc(OC)c(CC(C)N)c1 (stereo not drawn)	inactive	inactive	inactive	inactive	inactive	inactive	–

SMILES	Potency [1]	Potency [2]	Potency [3]	Potency [4]	Potency [5]	Potency [6]	Potency [7]
N#Cc1c(-c2ccc(Cl)cc2)[nH]c(C(F)(F)F)c1Br	inactive	39.9 µM (active)	11.2 µM (active)	0.317 µM (active)	–	inactive	–
CCOC(=O)CC(=O)CCl	inactive	inactive	inactive	–	inactive	inactive	–
COC(=O)N(C(=O)N1CO[C@@]2(C(=O)OC)Cc3cc(Cl)ccc3C2=N1)c1ccc(OC(F)(F)F)cc1	inactive	0.154 µM (active)	2.73 µM (active)	–	inactive	2.44 µM (active)	–
N#CCCSCCC#N	inactive	inactive	inactive	–	inactive	inactive	–
CCCCN(CCCC)C(=S)[S-].CCCCN(CCCC)C(=S)[S-].[Zn+2]	inactive	79.6 µM (active)	20 µM (active)	–	inactive	28.3 µM (active)	–
O=[N+]([O-])c1cc(Cl)ccc1Cl	inactive	inactive	inactive	–	inactive	inactive	–
S=C(SSC(=S)N1CCCCC1)N1CCCCC1	inactive	6.92 µM (active)	6.92 µM (active)	–	inactive	–	–
BrC(Br)C(Br)(Br)Br	inactive	40.2 µM (active)	31.9 µM (active)	31.9 µM (active)	–	inactive	–
Fc1cccc(Cl)c1CCl	inactive	inactive	inactive	39.9 µM (active)	inactive	inactive	–
Cc1cccc(OP(=O)(Oc2cccc(C)c2)Oc2cccc(C)c2)c1	inactive	20 µM (active)	35.6 µM (active)	28.3 µM (active)	inactive	–	–
Cl/C=C\CCl	inactive	inactive	inactive	35.6 µM (active)	inactive	inactive	–
CC(=O)Nc1ccc2c(c1)Cc1ccccc1-2	inactive	18.1 µM (active)	25.6 µM (active)	3.22 µM (active)	inactive	64.3 µM (active)	–
[Hg+2].[I-].[I-]	–	1.42 µM (active)	0.564 µM (active)	3.56 µM (active)	–	2.24 µM (active)	2 µM (active)
CCCCCCCCCCCCCCCC[n+]1ccccc1	inactive	inactive	–	inactive	–	–	–
CC(=O)c1ccc(-c2ccccc2)cc1	–	31.7 µM (active)	15.9 µM (active)	5.03 µM (active)	inactive	–	inactive

From PubChem BioAssay (Tox21)
